Out of some 7,400 compounds screened, about 4,100 (55%) were called active.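 How the source made its calls: active means inhibition of yeast growth at or above a set limit in either of two repeat tests at 20 µM; inactive means the rest.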 So high a share suggests a set chosen from earlier hits. Not all results are given here.

The nature of the assay: growth inhibitors of tim10-1 mutant yeast, confirmation, single concentration, luminescence, S. cerevisiae (AID 463213).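 Further: tim10-1 mutant grown at permissive 25 °C to find synthetic lethal compounds; 0% = DMSO yeast wells and 100% = medium wells without yeast.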 As to conditions: S. cerevisiae tim10-1 ts strain growth, BacTiter-Glo, 24 h; at 20 µM; stronger effect = higher value.
As to `O=C(CCCN1C(=O)/C(=C/c2ccccc2)SC1=S)Nc1ccc(O)cc1`, the inhibition (usually the percentage by which the read-out fell short of the control) is 28.7% (active).
To `S=C(NCc1ccc(Cl)cc1)NC12CC3CC(CC(C3)C1)C2` belongs 3.55% (inactive); to `CNC(C)C#Cc1ccc2sc3cc(OC)c(OC)cc3c(=O)c2c1` (configuration not stated), 31.8% (active); to `COc1cc(NS(=O)(=O)c2ccc3ccccc3c2)c2ncccc2c1`, 27.8% (inactive).
With `Cc1nn2c(c1-c1ccccc1)N=C(c1ccco1)CC2c1ccccc1` (configuration not stated), the inhibition is 28.9% (inactive).
With `COc1ccc(-c2oc3ncn(Cc4ccco4)c(=N)c3c2-c2ccc(OC)cc2)cc1`, the inhibition is 17.6% (inactive).
Take `O=[N+]([O-])c1ccc2oc(-c3cccc(O)c3)nc2c1`: the inhibition was 49.8% (active).
For the molecule `CCc1ccc(C(=O)NC(=S)Nc2ccccc2N2CCOCC2)cc1`, the inhibition is 17.1% (inactive).
`CCc1cc(C(N)=O)c(NC(=O)c2ccc(OC)cc2)s1`: the inhibition was 58.2% (active).
The value for `COc1ccc(/C=C/C2=CC(C)(C)NC(=S)N2)c(OC)c1` was 20.4% (inactive).
The value for `CCOC(=O)c1ccc(N2C(=O)CC(N3CCC(C(=O)OCC)CC3)C2=O)cc1` (configuration not stated) was 47.8% (active); that for `CCOC(=O)C1Sc2[nH]c(=O)sc2C(c2ccc(Cl)cc2)C1C(=O)OCC` (configuration not stated) was 33.5% (active); that for `CCOC(=O)Cc1csc(SCC(=O)NC(C)C23CC4CC(CC(C4)C2)C3)n1` (configuration not stated) was 40.4% (active).
In the case of `CC(c1ccco1)N(C(=O)Nc1ccccc1)C1CCCCC1` (configuration not stated), the inhibition was 19.4% (inactive).
For the molecule `Cc1ccc2c(c1)c1ncnc(N3CCc4ccccc4C3)c1n2C`, the inhibition was 22.1% (inactive).
As for `CC1=CC(C)(C)Nc2ccc(OC(=O)CN3C(=O)C4CCCCC4C3=O)cc21` (configuration not stated), the inhibition is 22.8% (inactive).
For the molecule `Cc1cccc(NC(=S)N2CCC(c3nc4ccccc4s3)CC2)c1`, the inhibition is 30.5% (inactive).
The value for `COc1ccc(C(C[N+](=O)[O-])n2nc(C)cc2C)cc1` (configuration not stated) was 38.1% (active); that for `O=C(C(=O)N1CCc2ccccc2C1)c1c[nH]c2ccccc12` was 12.1% (inactive).
As for `O=C(N/N=C\c1cccc(Br)c1)c1ccccc1-n1cccc1`, the inhibition was 51.5% (active).
The value for `N#CC1(C#N)C(C(=O)C23CC4CC(CC(C4)C2)C3)C12CCOCC2` (configuration not stated) was 41.9% (active); that for `CC(=NCc1ccco1)c1c(C(F)(F)F)[nH]n(-c2nc3ccccc3s2)c1=O` was 63.5% (active); that for `Oc1c(C(c2ccccn2)N2CCOCC2)ccc2cccnc12` (configuration not stated) was 16.2% (inactive).
The value for `CCSC1=C(C#N)C(=O)n2c1cc1c2CCCC1` was 52.3% (active).
Consider `CC1CCc2c(sc3nc4n(c(=O)c23)CCS4)C1` (configuration not stated), for which the inhibition is 37.5% (active).
With `O=C(Nc1ccc(Br)cn1)c1ccc([N+](=O)[O-])o1`, the inhibition was 59.5% (active).
The value for `Cc1cc(N)n2nc(-c3ccc(C(C)(C)C)cc3)cc2n1` was 42% (active).
